Test results as given in the supplement of paper PMC7411054.
Structures can show the parent of a compound that is named as a salt.

test system: A549-ACTB-RAB5A; experiment: phenotypically active (imaging signature differs from DMSO and reproducible) at any of 0.3-9 uM (binary (1 = active, 0 = inactive)); higher = active; settings: treatment time: 24 h
How it was run: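 After 24 h at 0.3, 1, 3 or 9 µM, with four wells per treatment, fifteen gene-edited A549, HepG2 and WPMY1 reporter lines carrying BFP, GFP and RFP/FusionRed were imaged live. Each well's live-cell features were expressed relative to solvent control wells. Deviation required ≥3 of 4 wells past the 95th percentile of control Euclidean distances, and reproducibility a median replicate Pearson correlation over the 95th percentile of non-replicates. Phenotypic activity rested on both.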

Phenotypically active, active:
Nc1nc(Cl)nc2c1ncn2[C@@H]1O[C@H](CO)[C@@H](O)[C@@H]1F [clofarabine] 1
Cc1nc(Nc2ncc(C(=O)Nc3c(C)cccc3Cl)s2)cc(N2CCN(CCO)CC2)n1 [dasatinib] 1
O=C(NCc1cccc(O)c1)Nc1nc(-c2ccncc2)cs1 [RKI 1447 dihydrochloride] 1
CC(C)n1nc(-c2cc3cc(O)ccc3[nH]2)c2c(N)ncnc21 1
COc1ccc(-c2ccc3ncc4c(c3c2)n(-c2ccc(N3CCNCC3)c(C(F)(F)F)c2)c(=O)n4C)cn1 1
CC(C)(C)c1cnc(CSc2cnc(NC(=O)C3CCNCC3)s2)o1 1
O=C(O)c1ccc(Nc2ncc3c(n2)-c2ccc(Cl)cc2C(c2c(F)cccc2F)=NC3)cc1 1
COc1ccc(S(=O)(=O)N(C(C)=O)c2ccccc2/C=C/c2cc[n+]([O-])cc2)cc1 1
CC(C)(C)Nc1nc(Nc2ccc(C(N)=O)cc2)cc(N)c1C#N 1
Nc1cccc(-c2cc3c(Oc4cccc(O)c4)ncnc3[nH]2)c1 1
c1ccc2c(c1)Cc1c(Nc3ccc4c(c3)OCCO4)n[nH]c1-2 1
Cc1c(NC(=O)OC[C@@H]2COCCN2)cn2ncnc(Nc3ccc4c(cnn4Cc4cccc(F)c4)c3)c12 1
CCC(=O)N1CCN(c2ccc(-n3c(=O)ccc4cnc5ccc(-c6cnc7ccccc7c6)cc5c43)cc2C(F)(F)F)CC1 [Torin 1] 1
COc1c(Nc2cc(C)[nH]n2)nc(Sc2ccc(S(=O)(=O)Cc3cccc([N+](=O)[O-])c3F)cc2F)nc1N1CCOCC1 [Centrinone] 1
COc1cc2c(NC3CCN(C(C)C)CC3)nc(N3CCC(F)(F)CC3)nc2cc1OCCCN1CCCC1 1
CC(=O)c1c(C)c2cnc(Nc3ccc(N4CCNCC4)cn3)nc2n(C2CCCC2)c1=O 1
CN1c2ccccc2C(=O)N2CCc3c([nH]c4ccccc34)[C@H]21 [Evodiamine] 1
CO[C@H]1C=CC=C(C)C(=O)NC2=CC(=O)C(NCCN(C)C)=C(C[C@@H](C)C[C@H](OC)[C@H](O)[C@@H](C)C=C(C)[C@@H]1OC(N)=O)C2=O [17-DMAG hydrochloride] 1
Cc1noc(C)c1-c1cc(O)cc(C(O)c2ccccc2)c1 (centres undefined) 1
O=C(Nc1ccc(-c2ccnc(Nc3ccc(N4CCOCC4)cc3)n2)cc1)[C@@H]1CCCN1 1
NC1(C(=O)N[C@@H](CCO)c2ccc(Cl)cc2)CCN(c2ncnc3[nH]ccc23)CC1 1
NC(=O)Nc1cc(-c2cccc(F)c2)sc1C(=O)N[C@H]1CCCNC1 [AZD 7762 hydrochloride] 1
COc1cc2nc(-c3cc(F)ccc3O)nc(N[C@@H]3CNC[C@H]3C(C)(C)O)c2cc1OC 1
Cc1c[nH]c2nccc(Oc3c(F)cc(Nc4cc(Cl)nc(N)n4)cc3F)c12 1
C[C@H]1[C@H]2CC[C@H]3[C@@H]4CC=C5C[C@@H](N(C)C)CC[C@]5(C)[C@H]4CC[C@]23CN1C [Conessine] 1
CON(C)C(=O)N1N=C(c2cc(F)ccc2F)S[C@@]1(CCCN)c1ccccc1 [ARRY 520 trifluoroacetate] 1
CC[C@H](CO)Nc1nc(NCc2ccc(-c3ccccn3)cc2)c2ncn(C(C)C)c2n1 1
Oc1cccc(-c2nc(N3CCOCC3)c3oc4ncccc4c3n2)c1 [PI 103 hydrochloride] 1
COc1cc(/C=C/c2ccc(OC)cc2OC)cc(OC)c1 1
COc1cc2c(cc1-c1c(C)noc1C)ncc1[nH]c(=O)n([C@H](C)c3ccccn3)c12 [I-BET 151 dihydrochloride] 1
COc1cccc(-c2cc(F)ccc2[C@H]2Cc3nc(N)nc(C)c3C(=O)N2)n1 1
COc1cc(C(=O)NC2CCN(C)CC2)c(F)cc1Nc1ncc2c(n1)N(C1CCCC1)CC(F)(F)C(=O)N2C [TAK 960 hydrochloride] 1
CC[C@]1(O)C[C@@H]2CN(CCc3c([nH]c4ccccc34)[C@@](C(=O)OC)(c3cc4c(cc3OC)N(C=O)[C@H]3[C@@](O)(C(=O)OC)[C@H](OC(C)=O)[C@]5(CC)C=CCN6CC[C@]43[C@@H]65)C2)C1 [vincristine] 1
OC[C@H]1O[C@@H](n2cnc3c(NCc4ccco4)ncnc32)[C@H](O)[C@@H]1O [Kinetin riboside] 1
N#Cc1c(C2CCNCC2)cc(-c2c(O)cccc2OCC2CC2)nc1N 1
C=CC(=O)Nc1cccc(Nc2nc(Nc3ccc(OCCOC)cc3)ncc2F)c1 1
COc1cc(N2CCC(N3CCN(C)CC3)CC2)ccc1Nc1ncnc(Nc2ccccc2S(=O)(=O)C(C)C)n1 1
Fc1ccccc1CNCc1ccc(-c2ccnc3[nH]ccc23)cc1 [OXA 06 dihydrochloride] 1
C[C@H]1COCCN1c1cc(C2(S(=O)(=O)C3CC3)CC2)nc(-c2ccc(NC(=S)NCCO)cc2)n1 1
